Hit rate of the full screen: of about 5,500 compounds, about 2,000 (36%) were called active. Not shown: some 18% with an inconclusive outcome. No stated cut-off is given here; in the data, active means normalized growth mostly below about 0.91 (no sharp cut-off); inconclusive means no clear call, values can overlap the other calls; inactive means mostly above about 0.92. Some of the results follow.
Assay: chemical genetic growth profiling, strain panel (AID 1159580);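 further: tested at 20 µM; growth read once vehicle control cultures reached saturation at 30 °C; 1 = growth at the plate median or of vehicle wells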
Settings: S. cerevisiae deletion strains, growth OD

Measured: normalized growth

NOCC(=O)O
inactive: locus YAL040C, strain CLN3, stronger effect = lower value 0.96 | locus YCL061C, strain MRC1 (second series), stronger effect = lower value 0.985 | locus YDR363W, strain ESC2, stronger effect = lower value 1.01 | locus YER002W, strain NOP16, stronger effect = lower value 0.997 | locus YGR229C, strain SMI1, stronger effect = lower value 0.979 | locus YJR075W, strain HOC1, stronger effect = lower value 1 | locus YNL128W, strain TEP1, stronger effect = lower value 0.977 | locus YNL175C, strain NOP13, stronger effect = lower value 1.01 | locus YNL197C, strain WHI3, stronger effect = lower value 0.993 | locus YNL224C, strain SQS1, stronger effect = lower value 1.04 | locus YNL322C, strain KRE1, stronger effect = lower value 0.998 | locus YOR083W, strain WHI5 (second series), stronger effect = lower value 0.993 | locus YPL055C, strain LGE1, stronger effect = lower value 0.999

— PubChem BioAssay AID1159580 (chemical genetic matrix, 2015)
